Results taken from PubChem BioAssay.
The source made the active and inactive calls.

Columns and labels:
[1] = optical density shifts of acrAB sulA E. coli – strain DRC41, OD650, 48 h, E. coli filamentation inducer project, primary screen (AID 1152); details: higher = more signal, called active from +8 up or from −8 down;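 also: E. coli MC1000 strain DRC41 lacking acrAB efflux pump and sulA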
[2] = probe aLefty1 binding on compound microarray – biochemical, small-molecule microarray, 635/667 nm fluorescence, primary screen (AID 1153); details: higher = more signal;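 also: score merges spot fluorescence with signal-to-noise ratio from the scanned slide images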
[3] = plasmodial surface anion channel blockers, osmotic lysis – cell-based, P. falciparum Indochina, OD700, 1 h, primary screen (AID 1154); details: P. falciparum Indochina infected RBC osmotic lysis, higher = more signal, called active from +8 up or from −8 down
[4] = plasmodial surface anion channel blockers, osmotic lysis – cell-based, P. falciparum Indochina, OD700, 2 h, primary screen (AID 1155);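 also: lysis reports solute entry through the parasite surface anion channel PSAC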; details: P. falciparum Indochina infected erythrocytes, higher = more signal, called active from +8 up or from −8 down
[5] = changes in parasitized red cell lysis, either direction – P. falciparum Indochina, OD700, 3 h, PSAC antagonist project, primary screen (AID 1156); details: P. falciparum-infected erythrocytes, osmotic lysis, higher = more signal, called active from +8 up or from −8 down
[6] = plasmodial surface anion channel blockers, osmotic lysis – cell-based, P. falciparum Indochina, OD700, 18 h, primary screen (AID 1157); details: P. falciparum Indochina infected erythrocytes, osmotic lysis OD700, 18 h; higher = more signal, called active from +8 up or from −8 down
[7] = S6 kinase pathway phospho-S6 level changes – cell-based, A549, cytoblot, luminescence, serum-stimulated, primary screen (AID 1158); details: 5 h, higher = more signal;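 also: serum-stimulated A549 lung adenocarcinoma cells; signal is phosphorylated S6 detected by cytoblot immunostaining with HRP secondary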
[8] = target: NADPH oxidase 2 (Homo sapiens) (UniProt P04839); assay: compounds shifting NOX2 Amplex Red fluorescence – cell-based, HEK293-NOX2, PMA-stimulated, NOX inhibitor project, primary screen (AID 1159); details: 45 min, higher = more signal, called active from +8 up or from −8 down; also: test concentration not given here
Chain of NADPH oxidase 2 (Homo sapiens) (P04839 whole entry, looked up): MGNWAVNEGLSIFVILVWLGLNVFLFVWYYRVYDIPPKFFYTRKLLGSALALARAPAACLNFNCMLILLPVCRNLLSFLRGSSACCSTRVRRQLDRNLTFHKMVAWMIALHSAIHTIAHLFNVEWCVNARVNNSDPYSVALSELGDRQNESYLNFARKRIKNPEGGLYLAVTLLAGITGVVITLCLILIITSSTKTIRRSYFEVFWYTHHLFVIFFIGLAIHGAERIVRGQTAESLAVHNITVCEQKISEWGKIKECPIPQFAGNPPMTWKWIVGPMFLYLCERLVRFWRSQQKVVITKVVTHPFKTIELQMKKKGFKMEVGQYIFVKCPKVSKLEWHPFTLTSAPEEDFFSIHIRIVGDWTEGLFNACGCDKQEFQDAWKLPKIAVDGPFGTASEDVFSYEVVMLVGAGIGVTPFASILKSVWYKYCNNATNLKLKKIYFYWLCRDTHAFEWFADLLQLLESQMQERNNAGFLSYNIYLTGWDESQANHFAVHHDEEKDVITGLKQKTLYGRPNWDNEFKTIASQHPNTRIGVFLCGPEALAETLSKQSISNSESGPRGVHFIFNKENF

[9] = target: NADPH oxidase 4 (Homo sapiens) (UniProt Q9NPH5); assay: compounds shifting NOX4 Amplex Red fluorescence – cell-based, HEK293-NOX4, tetracycline-induced, NOX inhibitor project, primary screen (AID 1160); details: HEK293-NOX4, Amplex Red H2O2 fluorescence, 45 min; higher = more signal, called active from +8 up or from −8 down
Chain of NADPH oxidase 4 (Homo sapiens) (Q9NPH5 whole entry, looked up): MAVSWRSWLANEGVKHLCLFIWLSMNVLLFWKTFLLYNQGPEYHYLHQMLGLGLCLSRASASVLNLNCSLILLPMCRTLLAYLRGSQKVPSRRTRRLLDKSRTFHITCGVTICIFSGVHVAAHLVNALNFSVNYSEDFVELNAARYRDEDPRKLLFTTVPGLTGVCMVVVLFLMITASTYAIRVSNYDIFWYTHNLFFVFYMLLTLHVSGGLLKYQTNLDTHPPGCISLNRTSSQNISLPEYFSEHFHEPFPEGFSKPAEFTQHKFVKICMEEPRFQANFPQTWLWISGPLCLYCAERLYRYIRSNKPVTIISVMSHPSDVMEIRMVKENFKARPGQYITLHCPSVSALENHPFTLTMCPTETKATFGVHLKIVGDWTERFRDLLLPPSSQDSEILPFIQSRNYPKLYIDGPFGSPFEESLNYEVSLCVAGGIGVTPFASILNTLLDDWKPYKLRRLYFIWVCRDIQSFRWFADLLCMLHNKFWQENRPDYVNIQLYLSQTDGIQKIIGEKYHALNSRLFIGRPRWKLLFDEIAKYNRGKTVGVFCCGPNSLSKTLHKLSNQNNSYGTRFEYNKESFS

[10] = target: NADPH oxidase 5 (Homo sapiens) (UniProt Q96PH1); assay: compounds shifting NOX5 Amplex Red fluorescence – cell-based, HEK293-NOX5, NOX inhibitor project, primary screen (AID 1161); details: HEK293-NOX5, ionomycin, 45 min, higher = more signal
Chain of NADPH oxidase 5 (Homo sapiens) (Q96PH1 whole entry, looked up): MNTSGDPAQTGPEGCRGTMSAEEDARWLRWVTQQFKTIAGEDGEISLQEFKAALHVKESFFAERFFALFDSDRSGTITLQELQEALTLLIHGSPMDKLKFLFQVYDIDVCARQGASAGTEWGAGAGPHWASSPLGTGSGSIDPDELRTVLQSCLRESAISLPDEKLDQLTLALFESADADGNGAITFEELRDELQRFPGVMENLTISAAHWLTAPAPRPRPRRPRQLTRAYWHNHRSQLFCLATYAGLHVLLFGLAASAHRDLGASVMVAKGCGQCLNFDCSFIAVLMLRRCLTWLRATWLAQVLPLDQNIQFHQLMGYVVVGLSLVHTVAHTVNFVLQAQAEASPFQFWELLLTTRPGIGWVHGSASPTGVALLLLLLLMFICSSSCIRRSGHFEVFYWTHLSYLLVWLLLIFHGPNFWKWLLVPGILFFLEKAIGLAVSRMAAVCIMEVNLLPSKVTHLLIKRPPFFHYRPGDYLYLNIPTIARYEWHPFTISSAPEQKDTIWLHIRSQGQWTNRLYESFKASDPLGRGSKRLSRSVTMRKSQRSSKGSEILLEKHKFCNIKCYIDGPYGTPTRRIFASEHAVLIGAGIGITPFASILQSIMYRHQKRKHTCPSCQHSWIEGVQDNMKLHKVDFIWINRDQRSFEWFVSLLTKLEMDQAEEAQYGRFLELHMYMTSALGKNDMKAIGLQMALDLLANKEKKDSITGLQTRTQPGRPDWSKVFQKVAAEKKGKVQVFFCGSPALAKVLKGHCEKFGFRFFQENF

[11] = compound effects on lung adenocarcinoma cell viability – A549, calcein-AM fluorescence, 48 h, basal, profiling panel (AID 1162); details: higher = more signal; also: test concentration not given here
[12] = compound effects on differentiated 3T3-L1 adipocyte viability – cell-based, 3T3-L1 adipocytes, calcein-AM fluorescence, 48 h, basal, profiling panel (AID 1163); details: 3T3-L1 adipocytes viability, higher = more signal; also: test concentration not given here
[13] = compound effects on hepatocellular carcinoma cell viability – HepG2, calcein-AM fluorescence, 48 h, basal, profiling panel (AID 1164); details: higher = more signal; also: test concentration not given here
[14] = compound effects on multiple myeloma cell viability – MM1S, calcein-AM fluorescence, 48 h, basal, profiling panel (AID 1165); details: higher = more signal;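 also: viability of MM1S multiple myeloma cells under basal unstimulated conditions; test concentration not given here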
[15] = calcein-AM signal in unstimulated myeloma cells – cell-based, calcein-AM fluorescence, 48 h, PK04 Diversity Set, profiling panel (AID 1166); details: RPMI8226 myeloma viability, higher = more signal;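 also: cells grown under basal conditions without added stimulus; test concentration not given here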
[16] = JC-1 mitochondrial signal, unstimulated HepG2 cells – cell-based, JC-1 fluorescence, 24 h, 100 nL compound, profiling panel (AID 1167); details: HepG2 mitochondrial potential, higher = more signal; also: test concentration not given here
[17] = JC-1 mitochondrial signal, unstimulated adipocytes – cell-based, JC-1 fluorescence, 3T3-L1 adipocytes, 24 h, 100 nL compound, profiling panel (AID 1168); details: JC-1 mitochondrial fluorescence, higher = more signal, called active from +8 up or from −8 down; also: test concentration not given here
[18] = JC-1 mitochondrial signal, unstimulated myeloma cells – cell-based, JC-1 fluorescence, RPMI8226, 24 h, 100 nL compound, profiling panel (AID 1169); details: JC-1 mitochondrial potential fluorescence, higher = more signal; also: test concentration not given here
[19] = JC-1 mitochondrial signal, unstimulated MM1S myeloma – cell-based, JC-1 fluorescence, 24 h, 100 nL compound, profiling panel (AID 1170); details: MM1S mitochondrial potential, higher = more signal; also: test concentration not given here
[20] = resazurin metabolic signal in A549 cells – cell-based, resazurin fluorescence, 24 h, PK04 Diversity Set, profiling panel (AID 1171); details: A549 viability, higher = more signal, called active from +8 up or from −8 down; also: test concentration not given here

SMILES	z-score [1]	composite z-score [2]	z-score [3]	z-score [4]	z-score [5]	z-score [6]	z-score [7]	z-score [8]	z-score [9]	z-score [10]	z-score [11]	z-score [12]	z-score [13]	z-score [14]	z-score [15]	z-score [16]	z-score [17]	z-score [18]	z-score [19]	z-score [20]
O=C1NCC(=O)N2[C@@H]1C[C@@H](C(=O)O)[C@H]2c1ccc(O)cc1	0.533 (inactive)	0.138	2.73 (inactive)	0.328 (inactive)	-3.02 (inactive)	-0.0173 (inactive)	-0.174	-1.92 (inactive)	-0.822 (inactive)	-1.29	0.391	-0.0074	-0.084	-2.79	-0.0676	0.429	-0.799 (inactive)	0.233	-0.775	0.249 (inactive)
NC(=O)NCC#Cc1ccc2c(c1)[C@]1(C(=O)N2)[C@H](c2ccc(O)cc2)N2[C@H](c3ccccc3)[C@H](c3ccccc3)OC(=O)[C@H]2[C@@H]1C(=O)Nc1nc2ccccc2s1	0.589 (inactive)	0.127	3.28 (inactive)	2.86 (inactive)	0.904 (inactive)	2.09 (inactive)	0.0298	0.0666 (inactive)	-1.01 (inactive)	0.17	0.421	1.17	0.157	-0.168	0.496	-3.24	0.352 (inactive)	-1.16	-2.12	0.754 (inactive)
O=C1OCCC=C[C@H]2OC34C=CCN(c5ccc(Cl)cc5)C(=O)[C@H]3N(CCCCCO)C(=O)[C@@H]4C12 (stereo not given in full)	1.81 (inactive)	0.211	2.21 (inactive)	0.355 (inactive)	1.63 (inactive)	0.795 (inactive)	0.0411	1.69 (inactive)	0.747 (inactive)	2.35	0.657	0.0279	1.11	1.54	-0.579	0.989	1.14 (inactive)	0.211	0.0628	1.03 (inactive)
COc1cc2c(cc1O)C(C)N(Cc1cc3c(cc1Br)OCO3)CC2 (stereo not given)	1.2 (inactive)	-0.0196	2.87 (inactive)	0.551 (inactive)	0.117 (inactive)	0.401 (inactive)	0.36	-3.74 (inactive)	-2.96 (inactive)	-2.91	-0.279	0.453	-0.346	-0.981	-0.308	-0.378	0.168 (inactive)	-0.481	0.71	-0.807 (inactive)
CO[C@H]1O[C@H](CO)[C@@H](OC(=O)Nc2ccc(C(F)(F)F)cc2)[C@H](OC(=O)Nc2ccc3c(c2)OCO3)[C@H]1OC(=O)Nc1ccc2c(c1)OCO2	-0.463 (inactive)	0.662	7.33 (inactive)	0.993 (inactive)	0.61 (inactive)	0.619 (inactive)	-0.388	-4.33 (inactive)	-0.99 (inactive)	-1.82	-2.28	0.758	-2.3	-2.85	-2.66	-0.17	0.298 (inactive)	-0.999	-1.01	-3.17 (inactive)
O=C1O[C@@H](c2ccccc2)[C@@H](c2ccccc2)N2[C@@H](c3ccccc3OCCO)[C@]3(C(=O)Nc4ccc(C#CC5=CCCCC5)cc43)[C@@H](C(=O)NC[C@H](O)c3ccccc3)[C@H]12	2 (inactive)	0.277	0.996 (inactive)	0.526 (inactive)	-2.18 (inactive)	0.0195 (inactive)	0.581	1.74 (inactive)	1.1 (inactive)	2.55	-1.37	1.68	-3.07	-3.25	-4.07	-2.4	2.81 (inactive)	-0.664	-2	-1.46 (inactive)
COCCOC(=O)N1C(=O)[C@@]2(c3cc(C#CC4=CCCCC4)ccc31)[C@H](c1ccc(O)cc1)N1[C@H](c3ccccc3)[C@H](c3ccccc3)OC(=O)[C@H]1[C@@H]2C(=O)Nc1nc2ccccc2s1	-0.567 (inactive)	0.571	2.09 (inactive)	1.76 (inactive)	0.599 (inactive)	1.81 (inactive)	-0.507	1.55 (inactive)	-0.0515 (inactive)	0.897	-0.0695	-0.898	0.0669	-1.01	-1.65	-2.79	-0.451 (inactive)	-0.941	-0.887	-0.304 (inactive)
O=C1OC[C@@H](c2ccccc2)N2CC(/C=C/c3ccccc3)=CC12 (stereo not given in full)	-0.107 (inactive)	-0.469	18.1 (active)	3.85 (inactive)	2.22 (inactive)	1.55 (inactive)	-0.126	0.724 (inactive)	-0.598 (inactive)	0.967	-0.488	-0.125	-0.255	-0.0482	-0.267	-0.251	0.291 (inactive)	-0.306	0.00388	1.05 (inactive)
CCOc1cc(C(O)C2C=CC3C(=O)N(C4CCCCC4)C(=O)C3N2Nc2ccc(OC)cc2)ccc1O (stereo not given)	-0.0582 (inactive)	0.666	6.34 (inactive)	0.679 (inactive)	1.04 (inactive)	0.265 (inactive)	-0.089	-2.2 (inactive)	-3.71 (inactive)	-2.46	0.366	-0.786	0.772	0.26	-0.141	0.551	0.283 (inactive)	-0.0341	-1.87	0.265 (inactive)
